Test results as given in PubChem BioAssay.
The source made the active and inactive calls.

Tests used:
[1] = biological target: Albumin (Bos taurus) (UniProt P02769); assay: bovine serum albumin binders on microarray, profiling panel, artefact control for SMM control protein annotation, biochemical, small-molecule microarray, Alexa647 label, 635/667 nm fluorescence (AID 1118); conditions: BSA-A647 binding, fluorescence 635 nm, higher = more signal;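 further: score merges 667 nm emission intensity and signal-to-noise per printed compound spot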
Chain of Albumin (Bos taurus) (P02769 whole entry, looked up): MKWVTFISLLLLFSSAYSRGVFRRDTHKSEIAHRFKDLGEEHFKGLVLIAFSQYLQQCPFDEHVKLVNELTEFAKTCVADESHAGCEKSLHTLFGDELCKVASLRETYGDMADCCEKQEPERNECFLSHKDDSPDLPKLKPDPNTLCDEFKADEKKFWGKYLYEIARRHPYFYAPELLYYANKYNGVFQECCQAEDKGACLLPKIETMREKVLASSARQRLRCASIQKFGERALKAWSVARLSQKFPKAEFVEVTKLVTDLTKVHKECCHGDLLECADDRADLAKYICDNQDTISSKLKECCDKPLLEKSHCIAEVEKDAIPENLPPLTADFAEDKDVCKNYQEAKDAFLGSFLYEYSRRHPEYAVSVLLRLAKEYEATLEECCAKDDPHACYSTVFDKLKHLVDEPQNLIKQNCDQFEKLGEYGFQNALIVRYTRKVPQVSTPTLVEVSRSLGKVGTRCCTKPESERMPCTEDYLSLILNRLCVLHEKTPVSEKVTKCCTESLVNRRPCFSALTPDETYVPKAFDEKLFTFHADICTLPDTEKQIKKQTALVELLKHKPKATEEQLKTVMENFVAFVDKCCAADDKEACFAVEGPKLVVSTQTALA

[2] = small-molecule microarray binders of probe aXIP, primary screen, biochemical, NeuroSMM set, 635/667 nm fluorescence (AID 1119); conditions: higher = more signal, called active from +8 up or from −8 down;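 further: probe is the protein aXip251-270 applied at 1 µg/mL to compound-printed slides; binding of probe to printed compounds measured as 667 nm fluorescence plus signal to noise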
[3] = small-molecule binders of probe aNOTCH3, primary screen, biochemical, small-molecule microarray, 635/667 nm fluorescence (AID 1120); conditions: higher = more signal;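 further: probe is a biotin-tagged antibody raised against NOTCH3 rather than NOTCH3 protein; score merges spot fluorescence near 667 nm with spot signal to noise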
[4] = small-molecule binders of probe aNOTCH2, primary screen, biochemical, small-molecule microarray, 635/667 nm fluorescence (AID 1121); conditions: higher = more signal;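 further: score merges feature fluorescence read at 667 nm with its signal to noise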
[5] = biological target: Carbonic anhydrase 2 (Homo sapiens) (UniProt P00918); assay: CAII small-molecule binders, profiling panel, biochemical, small-molecule microarray, Alexa647-labelled CAII (AID 1122); conditions: CAII-A647 binding fluorescence, higher = more signal
[6] = COS7 lysate on small-molecule microarray, probe aHis, 635 nm (AID 1123); conditions: COS7 cell lysate, fluorescence, higher = more signal;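 further: z-score combines 667nm fluorescence intensity with signal-to-noise per printed compound spot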
[7] = compound binding in COS7 lysate, probe aLAP1, primary screen, cell lysate, small-molecule microarray (AID 1124); conditions: probe aLAP1, fluorescence, higher = more signal;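 further: lysate comes from COS7 cells expressing LAP1 and is applied at 0.3 µg/mL; score merges spot fluorescence near 667 nm with signal-to-noise over triplicate slides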
[8] = test system: Sam68 (KHDRBS1); assay: Sam68 small-molecule binders, primary screen, biochemical, small-molecule microarray, 635 nm fluorescence (AID 1125); conditions: small-molecule microarray binding, higher = more signal;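 further: score merges 667 nm channel intensity with signal to noise over triplicate slides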
[9] = test system: Chordin-like protein 2 (CHRDL2); assay: CHRDL2 small-molecule binders, primary screen, biochemical, small-molecule microarray, 635 nm fluorescence (AID 1126); conditions: small-molecule microarray binding, fluorescence 635 nm; higher = more signal;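 further: printed compound slides probed with Chrdl2 protein at 4 µg/mL for 1 h at 4 C; score merges 667 nm emission intensity with signal to noise over three replicate slides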
[10] = biological target: Concanavalin-A (Canavalia ensiformis) (UniProt P02866); assay: ConA small-molecule binders, primary screen, artefact control for SMM control protein annotation, biochemical, small-molecule microarray, Alexa647 label, 635 nm (AID 1127); conditions: ConA-A647 binding fluorescence, higher = more signal;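 further: z combines 667 nm emission intensity with signal-to-noise across three replicate slides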
Chain of Concanavalin-A (Canavalia ensiformis) (P02866 whole entry, looked up): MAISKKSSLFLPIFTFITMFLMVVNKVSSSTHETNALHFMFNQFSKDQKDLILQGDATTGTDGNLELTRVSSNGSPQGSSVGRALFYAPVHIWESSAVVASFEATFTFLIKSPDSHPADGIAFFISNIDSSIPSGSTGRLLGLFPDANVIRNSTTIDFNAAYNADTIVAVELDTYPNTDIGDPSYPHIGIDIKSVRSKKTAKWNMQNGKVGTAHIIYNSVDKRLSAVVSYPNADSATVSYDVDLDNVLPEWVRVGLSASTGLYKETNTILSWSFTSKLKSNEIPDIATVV

SMILES | composite z-score [1] | composite Z-score [2] | composite z-score [3] | composite z-score [4] | composite z-score [5] | composite z-score [6] | composite z-score [7] | composite z-score [8] | composite z-score [9] | composite z-score [10]
Cc1ccc(S[C@]2(C(=O)O)CC(=O)N(C3Cc4ccccc4C3)[C@@H]2c2ccc(CO)cc2I)cc1 | -0.133 | -0.0549 (inactive) | -0.0725 | -0.0799 | 0.675 | 1.1 | 0.672 | -0.0018 | 0.0442 | 0.181
C=C[C@H](C)[C@@H](O)c1ccc(O)c2ccccc12 | 0.841 | 0.681 (inactive) | -0.191 | 0.291 | 0.493 | 0.165 | 0.361 | -0.49 | 0.866 | -1.04
CC(=O)Nc1cc(Br)ccc1C(=O)O | 0.782 | -0.705 (inactive) | -0.0142 | -0.0502 | 0.363 | 0.385 | -0.0197 | 0.402 | -0.421 | 0.984
C=C(C(=O)CC[C@H](OC(C)=O)c1ccc(OCCO)cc1)C(C)C | 0.531 | 0.277 (inactive) | 0.0569 | -0.132 | 0.708 | 0.354 | 1.15 | 0.564 | 0.615 | 0.846
COC(=O)[C@@]1(Cc2ccccc2)[C@H]2c3cc(C(=O)N(C)C)n(Cc4cc(C)n(C)n4)c3C[C@H]2CN1C(=O)c1ccccc1 | 1 | -0.138 (inactive) | 0.718 | 0.258 | 0.931 | 2.63 | 0.993 | 0.812 | -0.979 | 0.711
C=CCC(OC(C)=O)[C@@H]1[C@@H](N(Cc2cc3ccccc3o2)C(=O)c2ccc(C)cc2)c2cc(OCCCO)ccc2N1C(=O)c1ccc2ccccc2c1 (stereo not given in full) | 0.767 | 0.698 (inactive) | 0.0259 | -0.101 | 0.0486 | 0.605 | -0.069 | -0.0437 | 0.157 | -0.309
COC(=O)[C@@]1(Cc2ccc(OC)cc2)[C@H]2c3cc(C(=O)N4CCCC4)n(CCc4c[nH]c5cc(F)ccc45)c3C[C@H]2CN1C(=O)c1ccccc1 | 0.957 | -0.0378 (inactive) | 0.127 | 0.0064 | 0.714 | 3.24 | 0.959 | 1.29 | -0.703 | 0.871
C[C@]1(C(=O)NCc2ccccc2)c2ccccc2C(=O)N(Cc2cc(F)cc(C(F)(F)F)c2)[C@H]1c1ccc(CO)cc1 | -0.35 | -0.146 (inactive) | -0.177 | -0.0971 | 0.699 | 0.157 | 0.325 | -0.763 | -0.786 | -0.871
COC(=O)[C@@]1(Cc2ccccc2)[C@H]2c3cc(C(=O)N4CCCC4)n(Cc4ccc(C)o4)c3C[C@H]2CN1C(=O)c1ccccc1 | 0.905 | -0.56 (inactive) | 0.415 | 0.0263 | 0.787 | 0.597 | 0.487 | 0.17 | -0.589 | -0.289
COCCOC(=O)N1C(=O)[C@@]2(c3cc(C#CCCO)ccc31)[C@H](c1ccccc1OCCO)N1[C@H](c3ccccc3)[C@H](c3ccccc3)OC(=O)[C@H]1[C@@H]2C(=O)N1CCN(c2ncccn2)CC1 | 0.602 | 0.341 (inactive) | 0.413 | 0.123 | 0.539 | 2.02 | 0.505 | 1.12 | 0.52 | 1.15
CC(C)C(=C=CC[C@H](O)c1ccccc1OCCO)C[C@H](O)c1ccccn1 | 0.161 | 0.41 (inactive) | 0.395 | -0.0488 | 0.632 | 0.559 | 1.61 | 0.861 | -0.161 | -0.0625
COC(=O)c1c(CC[C@@H](CO)NC(=O)N[C@@H](Cc2ccccc2)Cn2cc(C3(O)CCCCC3)nn2)oc(C(C)=O)c1C(=O)OC | 0.357 | -0.0293 (inactive) | 0.0893 | -0.0942 | 0.253 | 0.287 | -0.0804 | 1.29 | 0.625 | 0.82
